This is part of a sample that, as a whole, favours compounds with a hit. Of some 79,000 tested, about 15% had one in any assay. Unmarked numbers belong to inactive results. Active and inactive are the calls of the source. No stated cut-off is given here; in the data, active means growth inhibition above about 70%; inactive means the rest.
test: NCI Yeast Anticancer Drug Screen. Data for the bub3 strain (AID 167); conditions: S. cerevisiae bub3 mutant strain, at 50.0 µM, hits give high values
In short: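 Screening used yeast with an engineered genetic alteration affecting cell cycle control. Compound-exposed cultures were compared with vehicle cultures, and reduced growth was taken as inhibition.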

Question: Which growth inhibition does the source give for `COc1cc(C(=O)C/C(CCC(=O)Nc2ccc(Cl)cc2Cl)=N/NC(=O)C(N)=O)ccc1O` here?
Answer: -1.45%

Question: With `CC(CO)N1CCCCCC1` (stereo not given) as the compound, how does the growth inhibition read?
Answer: 10.7%

Question: With `CCC(COCC(CC)C(=O)O)C(=O)O` (stereo not given) as the compound, how does the growth inhibition read?
Answer: 12.7%

Question: With `CCOC(=O)c1c(C)[nH]c(=S)c(C#N)c1-c1ccc(Cl)cc1` as the compound, how does the growth inhibition read?
Answer: 28.6%

Question: With `CCSc1ccc(N=[N+]([O-])c2ccc(SCC)c(Cl)c2)cc1Cl` as the compound, how does the growth inhibition read?
Answer: -4.6%

Question: With `COc1ccc(Oc2nc(=O)n3ccccc3n2)cc1` as the compound, how does the growth inhibition read?
Answer: 9.45%

Question: Which growth inhibition does the source give for `Nc1[nH]c(=S)nc2snnc12` here?
Answer: 3.1%

Question: For `O=C1CS(=O)(=O)CN1c1ccc(Cl)c(Cl)c1`, which growth inhibition is on record?
Answer: 7%

Question: With `O=C(N=Nc1c(O)[nH]c2ccccc12)C(=O)N=Nc1c(O)[nH]c2ccccc12` as the compound, how does the growth inhibition read?
Answer: 7.15%

Question: With `CC(C)OP(=O)(OC(C)C)c1ccc2c(c1)OCCOCCOCCOCCO2` as the compound, how does the growth inhibition read?
Answer: -0.15%

Question: For `O=C1c2ccsc2C(=O)c2sc(CO)cc21`, which growth inhibition is on record?
Answer: 90% (active)

Question: For `C=C(C)[C@@H]1CC=C(CO)CC1`, which growth inhibition is on record?
Answer: 28.3%

Question: For `CN(C=O)C(C(=O)Nc1cccc2c(OC(=O)C(N(C)C=O)(N(C)C=O)N(C)C=O)c(N=Nc3ccc(S(=O)(=O)Nc4nccs4)cc3)cc(N=Nc3ccc(S(=O)(=O)Nc4nccs4)cc3)c12)(N(C)C=O)N(C)C=O` (tested in a mixture with another compound), which growth inhibition is on record?
Answer: 16.9%

Question: Which growth inhibition does the source give for `O=[N+]([O-])c1cccc(C=NC23CC4CC(CC(C4)C2)C3)c1` here?
Answer: 30.1%

Question: With `FC(F)(F)c1nc(Nc2ccccc2)c2[nH]cnc2n1` as the compound, how does the growth inhibition read?
Answer: 12.2%

Question: Which growth inhibition does the source give for `CC(=O)Cc1nc(N)nc(Nc2ccc(Cl)c(Cl)c2)n1` here?
Answer: -13%

Question: For `CN(C)S(=O)(=O)c1ccc(NC(=O)OC(C)(c2ccccc2)C2CCCCC2)cc1` (stereo not given), which growth inhibition is on record?
Answer: 1.35%

Question: Which growth inhibition does the source give for `O=C(Nc1ccccc1)Sc1nc2ccccc2s1` here?
Answer: 53.9%

Question: For `COc1ccc2cc(C(=O)c3ccccc3)c(=O)oc2c1`, which growth inhibition is on record?
Answer: 12.2%

Question: For `CCCCCP(=O)(CCC(C)C)CC(C)C` (stereo not given), which growth inhibition is on record?
Answer: -10.6%

Question: With `CCOC(=O)c1cc2c([N+](=O)[O-])cccc2[nH]1` as the compound, how does the growth inhibition read?
Answer: 6.45%

Question: With `N#CC(c1ccccc1)C1CCN(Cc2ccccc2)CC1` (stereo not given) as the compound, how does the growth inhibition read?
Answer: 45.8%

Question: For `Cc1ccc(NC(=O)c2ccc(Cl)cc2)cc1`, which growth inhibition is on record?
Answer: 0%

Question: With `OC1CNC(=S)NC1` as the compound, how does the growth inhibition read?
Answer: -5.2%

Question: Which growth inhibition does the source give for `O=C(NCCN1CCOCC1)c1ccc(I)cc1` here?
Answer: 32.1%

Question: Which growth inhibition does the source give for `CCCCCCCCC(=O)O` (tested in a mixture with another compound) here?
Answer: 2.85%

Question: Which growth inhibition does the source give for `CCCCCNC(=O)C(C)O` (stereo not given) here?
Answer: -2.2%

Question: With `CC(C)=C1CCC(CN2CCOCC2)C1=O` (stereo not given) as the compound, how does the growth inhibition read?
Answer: -2.6%

Question: With `CC[N+](CC)(CC)Cc1cc2ccccc2n1C(=O)OC` as the compound, how does the growth inhibition read?
Answer: -12.2%

Question: For `O=C(O)C1C2C=CC(O2)C1C(=O)NCc1ccncc1` (stereo not given), which growth inhibition is on record?
Answer: -32.5%

Question: Which growth inhibition does the source give for `N#CC1(c2nc3ccccc3o2)C(=O)C(=O)N(C2C3CC4CC(C3)CC2C4)C(=O)C1=O` (stereo not given) here?
Answer: -5.75%

Question: With `c1ccc2c(c1)ccc1c2ccc2c1cc1ccccn12` as the compound, how does the growth inhibition read?
Answer: -20.3%

Question: With `NC(=O)N/N=C/c1cccc2ccccc12` as the compound, how does the growth inhibition read?
Answer: 4.05%

Question: Which growth inhibition does the source give for `O/N=C1/CCCCc2ccccc21` here?
Answer: -14.4%

Question: Which growth inhibition does the source give for `COC(=O)/C=C(/C(=O)OC)C1(C)c2cc(C(=O)OC)c(C(=O)OC)c(N)c2C(=N)N1c1ccccc1` (stereo not given) here?
Answer: -5.15%

Question: With `CN(C)CC1OCCc2ccccc21` (stereo not given) as the compound, how does the growth inhibition read?
Answer: 6.05%

Question: Which growth inhibition does the source give for `O=C1CCC(=O)N1Cc1ccccc1N=[N+]([O-])c1ccccc1CN1C(=O)CCC1=O` here?
Answer: -19.5%

Question: Which growth inhibition does the source give for `C[N+](C)(N)CCS(N)(=O)=O` here?
Answer: 26.7%

Question: For `CCCCCCCCCCCCCCCCCN(C)C(=O)OCC`, which growth inhibition is on record?
Answer: -7.15%

Question: With `CN1N(c2ccccc2)C(=O)C2=NC=C(C(=O)c3ccccc3)C(=N)C21C` (stereo not given) as the compound, how does the growth inhibition read?
Answer: 7.7%

From PubChem BioAssay (NCI)
